# Compound activity as filed in PubChem.
# Hits are enriched below; roughly 19% of the tested compounds scored in any of these assays.
# DT40 TDP1 CPT: qHTS for Inhibitors of human tyrosyl-DNA phosphodiesterase 1 (TDP1): qHTS in cells in presence of CPT; Potency, µM (highest dose often 46.2 µM), inactives show at the top dose activity change, negative = growth inhibition, hits mostly inhibitors; chicken DT40 Tdp1-/-;hTDP1 cells + 20 nM CPT, ATP luminescence, 48 h; AID 686979, 2013; 420,000 compounds, 12% hits; further: nearly all actives have a fitted effect of over 55% in size
#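 Chicken DT40 Tdp1-/- cells complemented with human TDP1, 400 cells/well, exposed to compounds plus 20 nM camptothecin for at least 48 h at 37 C; viability read as ATP content by CellTiter-Glo luminescence.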
# VP16 counter: VP16 counterscreen qHTS for inhibitors of ROR gamma transcriptional activity; 310,000 compounds, 3.5% hits; Potency, µM (series often up to 53.6 µM), for the others: top-dose activity, negative = inhibition, actives largely listed as inhibitors; Drosophila S2 Gal4-VP16 UAS-luciferase, luminescence, 20 h;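 further: Gal4-VP16 expression switched on by copper sulfate through the metallothionein promoter; nearly all actives have a fitted effect of over 50% in size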
# TDP1 block: qHTS Assay for Inhibitors of Tyrosyl-DNA Phosphodiesterase (TDP1). 350,000 compounds, 0.28% hits. recombinant TDP1, AlphaScreen DNA substrate cleavage. AID 485290, 2010. Potency, µM (titrated, usually from 130 µM), inactives show at the top dose activity change, negative = inhibition, hits mostly inhibitors; further: nearly all actives have a fitted effect of over 40% in size
# Target sequence (Q9NUW8 whole entry, looked up): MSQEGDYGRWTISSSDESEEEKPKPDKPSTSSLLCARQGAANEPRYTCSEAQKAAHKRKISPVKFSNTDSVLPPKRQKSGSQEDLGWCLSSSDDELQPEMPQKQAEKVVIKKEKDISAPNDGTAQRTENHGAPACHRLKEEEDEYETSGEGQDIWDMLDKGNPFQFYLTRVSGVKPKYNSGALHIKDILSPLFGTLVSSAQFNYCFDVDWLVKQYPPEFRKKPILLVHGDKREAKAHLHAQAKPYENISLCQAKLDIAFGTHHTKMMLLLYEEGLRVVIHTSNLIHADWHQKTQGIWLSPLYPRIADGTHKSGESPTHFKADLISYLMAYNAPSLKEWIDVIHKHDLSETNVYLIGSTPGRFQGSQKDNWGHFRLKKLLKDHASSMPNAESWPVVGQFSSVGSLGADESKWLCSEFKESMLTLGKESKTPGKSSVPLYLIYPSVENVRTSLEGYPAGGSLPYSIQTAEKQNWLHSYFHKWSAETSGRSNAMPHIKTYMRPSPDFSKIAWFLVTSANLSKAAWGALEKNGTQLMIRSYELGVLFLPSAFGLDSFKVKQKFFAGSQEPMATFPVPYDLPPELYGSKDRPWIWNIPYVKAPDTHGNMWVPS
#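 Recombinant E. coli-expressed Tdp1 (1 nM) preincubated with compound 15 min at RT, then 5'-biotin/3'-phosphotyrosine-FITC DNA substrate (15 nM) added for 5 min. AlphaScreen beads (10 ug/ml) added, 10 min RT; tyrosine-FITC cleavage read as signal loss.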
# TDP1 cell noCPT: qHTS for Inhibitors of human tyrosyl-DNA phosphodiesterase 1 (TDP1): qHTS in cells in absence of CPT | DT40 Tdp1-/- hTDP1 cells, no CPT, ATP luminescence, 48 h | Potency, µM (titrated, usually from 46.2 µM), inactives show top-dose activity change, negative = growth inhibition, usual class: inhibitors | 420,000 compounds, 15% hits | AID 686978, 2013; further: nearly all actives have a fitted effect of over 55% in size
#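 Growth of hTDP1-complemented DT40 Tdp1-knockout cells is measured by ATP luminescence after at least 48 hr compound exposure at 37 °C, with DMSO substituting for the 20 nM CPT used in the parallel screen.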
# RORg inh: qHTS for inhibitors of ROR gamma transcriptional activity | 310,000 compounds, 5.4% hits | Drosophila S2 Gal4-RORgamma UAS-luciferase reporter, 20 h | Potency, µM (top dose mostly 53.6 µM), inactives show at the highest dose activity change, negative = inhibition, usual class: inhibitors; further: nearly all actives have a fitted effect of over 60% in size
#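 Using a luciferase readout, inhibitors were identified by reduced reporter activity in Drosophila cells coexpressing a copper-inducible Gal4–ROR gamma fusion and UAS-driven Photinus luciferase, incubated 20 hr after 700 uM copper sulfate.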
# An asterisk follows results filed as active; ? = inconclusive; . = no result given; [ ] = another dose, or the depositor's remark. The call rests on the fitted dose curve; in most records, active means well fitted curve in the direction sought with a large enough effect; inconclusive means small, poorly fitted or top-dose-only effect, or another doubt; inactive means no such curve, though single readings can be large; an effect the other way counts as inactive or inconclusive. On the % scale 0 is the no-effect control and ±100 the full control effect; potency means the concentration at half of the fitted maximal effect.
SMILES,DT40 TDP1 CPT,VP16 counter,TDP1 block,TDP1 cell noCPT,RORg inh
COc1ccc(CCNC(=S)Nc2cccc(C)c2C)cc1,?,7.9µM*,5%,?,4µM*
COCCCNC(=O)CSc1nc2cc3c(cc2c(=O)n1CCCCCC(=O)NCc1ccc2c(c1)OCO2)OCO3,3%,.,-1%,2%,.
Cc1ccc(C2=C(O)c3ccccc3C(=O)C2=O)cc1,-29%,-14%,.,-11%,-31%
O=C(CCN1C(=O)/C(=C\c2ccccc2Cl)SC1=S)Nc1cccnc1,-15%,?,10%,?,11%
Cc1cc(NC2CCCC2)n2nc(C)c(-c3ccccc3)c2n1,?,5%,.,?,-44%
COc1ccc(C2Oc3ccccc3C3=C2C(c2cccs2)n2ncnc2N3)cc1 (stereo unspecified),21µM*,2.5µM*,-8%,23µM*,?
Cc1ccc(C)c(S(=O)(=O)c2nnn3c2nc(Nc2ccc(C)c(C)c2)c2sccc23)c1,0%,.,3%,-13%,.
O=C(Nc1ccc(NC(=O)c2cc3ccccc3o2)cc1)c1ccco1,?,-4%,.,?,22%
COC(=O)N1C(=O)[C@](c2ccc(OC)cc2)(C(C)C)N1C(=O)OC,21µM*,1%,.,16µM*,-37%
COCCn1nnnc1CN(Cc1ccco1)Cc1cc2cc3c(cc2[nH]c1=O)OCO3,?,-7%,3%,-19%,-3%
Cn1c(CNc2ccccc2)nc2ccccc21,-10%,4%,8%,-26%,-14%
COc1ccc(N=c2nc(-c3ccc(C)cc3)n(-c3ccccc3)s2)cc1,4µM*,.,5%,3.5µM*,.
COc1ccc(OCc2cc(C(=O)N(C)C(C)c3ccon3)no2)c(Cl)c1 (stereo unspecified),?,23%,2%,?,?
CCOC(=O)c1c(NC(=O)CSc2nnnn2-c2ccc(OC)cc2)sc(C)c1C,6.5µM*,1%,.,4.1µM*,-38%
COc1ccccc1-n1c(SCC(=O)N2CCc3ccccc32)nc2c(c1=O)SCC2,9.2µM*,15%,9%,7.3µM*,?
Fc1ccc(CN2C3=NCCN3c3ccccc32)cc1,-14%,-5%,.,?,-24%
Cc1nc2nc(NC(=O)C(C)C)[nH]n2c(=O)c1Cc1ccccc1,3%,.,2%,-6%,.
CCOC(=O)C1=C(CN2CCCCC2)NC(=O)NC1c1ccc(C)cc1 (stereo unspecified),-14%,.,0%,-12%,.
CCSc1nc2n(n1)C(c1ccc(CC)cc1)C(C(=O)Nc1ccccc1OC)=C(C)N2 (stereo unspecified),16µM*,.,3%,23µM*,.
CSc1ccc(/C=C(/NC(=O)c2ccc(C)cc2)C(=O)Nc2cccc(C)c2)cc1,7.3µM*,-16%,-5%,7.3µM*,21%[10 µM]
Cc1ccc(S(=O)(=O)N[C@H](C(=O)OCC(=O)NC(=O)NCc2ccco2)C(C)C)cc1,-21%,.,-17%,?,.
Cc1cc(C)c2c(N)c(C(=O)Nc3ncc(C)s3)sc2n1,16µM*,2.8µM*,.,18µM*,2µM*
CCCCCOc1ccc(NC(=O)c2cc(SC)ccc2Cl)cc1,23µM*,?,0%,13µM*,20%
CN(C)CCCNC(=O)c1cc(C(=O)C2CCCCC2)c[nH]1,-2%,-11%,4%,-2%,23%
COc1cc(CNCCc2c[nH]c3ccccc23)ccc1OCc1ccccc1F,18µM*,?,8%,?,?
SMILES,DT40 TDP1 CPT,VP16 counter,TDP1 block,TDP1 cell noCPT,RORg inh
COc1cc(C(=O)OCC(=O)NCc2ccco2)cc(OC)c1OC,1%,-3%,-1%,-18%,14%[10 µM]
Cc1cc(N2CCN(c3ccccc3)CC2)nc(-n2nc(C)cc2C)n1,4.6µM*,1.3µM*,4%,5.2µM*,0.28µM*
CC1CN(C(=S)c2cccc([N+](=O)[O-])c2)CC(C)O1 (stereo unspecified),?,7%,-6%,?,2%
COc1ccc(CCn2c(=O)c3cccnc3n(Cc3ccc([N+](=O)[O-])cc3)c2=O)cc1OC,?,-3%,0%,16µM*,12%
NC1=NC[C@H](Cc2ccccc2)N1CC1CCCCC1,10µM*,.,.,12µM*,.
CS(=O)(=O)c1ccc(S(=O)CC(=O)Oc2ccc(Cl)cc2)c([N+](=O)[O-])c1 (stereo unspecified),1.2µM*,-25%,3%,0.58µM*,4µM*
CC(C)Oc1ccc(CCC(=O)N/N=C/c2ccc3c(c2)OCO3)cc1,-29%,-6%,.,-24%,-12%
Cc1ccc(S(=O)(=O)Nc2ccc3c(c2)c2c(n3S(=O)(=O)c3ccc(C)cc3)CCCC2=O)cc1,5.8µM*,?,5%,8.2µM*,?
Cc1nc2scc(C)n2c(=O)c1S(=O)(=O)N1CCN(c2ccccc2F)CC1,?,-6%,1%,-25%,12%
CCc1nnc(NC(=O)CN2CCN(c3cccc(OC)c3)CC2)s1,-13%,-26%,5%[56.1 µM],-17%,?
CCOC(=O)C1(CCOc2ccccc2)CCN(Cc2cc(OC)c3c(c2)OCO3)CC1,21µM*,-5%,.,12µM*,44%
O=C1NC[C@@H](Cc2cccc3ccccc23)N(CCCCC2CCCCC2)C1=O,-22%,.,-4%,-24%,.
COCCNC(=S)N1CCN(c2nc3ccccc3s2)CC1,?,13µM*,-4%,4%,0%
CC1SCC(NC(=O)c2cccc(Cl)c2)CS1 (stereo unspecified),15µM*,-4%,.,12µM*,?
CC(=O)c1cccc(NC(=S)N2c3ccccc3CC2C)c1 (stereo unspecified),-1%,1%,0%,-24%,?
CCOC(=O)[C@]12CCCC=C1N(CCc1ccc(OC)c(OC)c1)C(=O)[C@H](CC(=O)N1CCCCC1)C2,15µM*,.,.,12µM*,.
CCOc1ccc(Cl)cc1C(c1c(C)[nH][nH]c1=O)c1c(C)[nH][nH]c1=O,15%,-1%,4%,-3%,-13%
COc1ccc(S(=O)(=O)N2CCOCC2)cc1NC(=O)CN1CCC(Cc2ccccc2)CC1,16µM*,-25%,7%,16µM*,41%
CCN(C(=O)CN1C(=O)S/C(=C\c2cccc(Cl)c2)C1=O)C1CCS(=O)(=O)C1 (stereo unspecified),-13%,-3%,4%,3%,17%
Cc1[nH]n(-c2ccccc2)c(=O)c1C=Nc1ccc(S(=O)(=O)NC(N)=O)cc1,-28%,-20%,5%,-26%,-10%
Cc1ccc(-c2onc3ccc(C(=O)O)cc23)cc1,-1%,-24%,.,16%,?
